From PubChem BioAssay (Tox21)
Inconclusive results are not listed. Calls of active or inactive are those of the source. Unless noted, calls come from the whole dose curve; as a rule, active = well fitted curve in the direction sought with a large enough effect in the repeat runs; inconclusive = weak or mixed curves; inactive = no such curve, though single readings can be large; an effect the other way counts as inactive or inconclusive.

Legend:
[1] = qHTS assay to identify small molecule that activate the aryl hydrocarbon receptor (AhR) signaling pathway - cell viability counter screen (AID 743086);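 note: HepG2 liver cells carrying the AhR DRE luciferase reporter; series mostly up to about 70 µM; nearly all actives have a fitted effect of over 45% in size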
How it was run: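 HepG2-AhR-luc (HG2L7.5c1) cells, 4000/well, treated 24 h at 37 C with compound; viability measured as CellTiter-Fluor fluorescence after 30 min in the same wells as the luciferase read.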

[2] = qHTS assay to identify small molecule antagonists of the peroxisome proliferator-activated receptor gamma (PPARg) signaling pathway - cell viability counter screen (AID 743194); note: nearly all actives have a fitted effect of over 55% in size
How it was run: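 Cytotoxicity counter screen in PPARg-bla HEK293H cells, same wells as reporter assay. Compounds plus 50 nM rosiglitazone (final) for 17 h at 37 C, then viability read by CellTiter-Glo luminescence.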

[3] = qHTS assay for small molecule agonists of the antioxidant response element (ARE) signaling pathway (AID 743202; active = well fitted activation curve with a large enough effect in the signal ratio in the repeat runs, not every such curve was filed as active; the % refers to the signal ratio)
How it was run: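 HepG2 ARE-bla cells; 16 h treatment at 37 C; FRET-based beta-lactamase fluorescence read after 2 h substrate incubation at room temperature.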

[4] = qHTS assay for small molecule agonists of the antioxidant response element (ARE) signaling pathway - cell viability counter screen (AID 743203; calls by dose curve; note: nearly all actives have a fitted effect of over 55% in size)
How it was run: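 Parallel cytotoxicity read-out for the ARE-bla screen: HepG2 reporter cells, 16 hrs with compounds, then CellTiter-Glo luminescence.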

[5] = qHTS assay for small molecule activators of the heat shock response signaling pathway - cell viability counter screen (AID 743209); note: nearly all actives have a fitted effect of over 50% in size
How it was run: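 To flag cytotoxic compounds, HSE-bla HeLa cells plated at 1500 cells/well were dosed for 5 h at 37 C, followed by the reporter FRET read and then CellTiter-Glo, with luminescence recorded 30 min after reagent addition.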

[6] = qHTS assay for small molecule activators of the heat shock response signaling pathway (AID 743210; active = well fitted activation curve with a large enough effect in the signal ratio in the repeat runs, with a control signal flat, not every such curve was filed as active; the % refers to the signal ratio;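 note: HeLa cells with beta-lactamase reporter driven by heat shock elements; series mostly up to about 63 µM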)
How it was run: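 Following overnight attachment, HSE-bla HeLa cells received test compounds for 5 h at 37 C; beta-lactamase activity was then detected via FRET substrate fluorescence.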

[7] = qHTS assay to identify small molecule agonists of the peroxisome proliferator-activated receptor delta (PPARd) signaling pathway - cell viability counter screen (AID 743211); note: nearly all actives have a fitted effect of over 55% in size
How it was run: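 Luminescent ATP viability assay (CellTiter-Glo, 30 min RT) in UAS-bla HEK293H cells carrying the PPAR delta reporter construct, 3000 cells/well, after a 17 h compound treatment at 37 C.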

[8] = qHTS assay to identify small molecule antagonists of the peroxisome proliferator-activated receptor delta (PPARd) signaling pathway - cell viability counter screen (AID 743213); note: nearly all actives have a fitted effect of over 50% in size
How it was run: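 CellTiter-Glo was added to PPARd-bla HEK293H wells following 17 h compound treatment in the presence of 300 nM L165041. Luminescence was recorded after 30 min at room temperature.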

[9] = qHTS assay to identify small molecule agonists of the farnesoid-X-receptor (FXR) signaling pathway - cell viability counter screen (AID 743218); note: nearly all actives have a fitted effect of over 45% in size
How it was run: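 Same-well cytotoxicity check on FXR-UAS-bla HEK 293T cells: 5 h attachment, 16 h compound at 37 C, CellTiter-Glo luminescence read at room temperature after 30 min.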

[10] = qHTS assay to identify small molecule antagonists of the farnesoid-X-receptor (FXR) signaling pathway - cell viability counter screen (AID 743221; active = well fitted cell-killing curve with a large enough effect in the repeat runs, not every such curve was filed as active; note: nearly all actives have a fitted effect of over 50% in size)
How it was run: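 In GeneBLAzer FXR-UAS-bla HEK 293T cells stimulated with 50 uM chenodeoxycholic acid (final), compounds acted for 16 h at 37 C. Viability was assessed afterwards by CellTiter-Glo luminescence.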

[11] = biological target: Vitamin D3 receptor (Homo sapiens) (UniProt P11473); assay: qHTS assay to identify small molecule agonists of the vitamin D receptor (VDR) signaling pathway (AID 743222; calls by dose curve)
How it was run: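 Using LiveBLAzer B/G FRET detection, agonism was scored in VDR-bla cells exposed overnight (16 h, 37C) to DMSO-dissolved compounds; substrate incubation was 2 h at room temperature.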

[12] = biological target: Peroxisome proliferator-activated receptor delta (Homo sapiens) (UniProt Q03181); assay: qHTS assay to identify small molecule agonists of the peroxisome proliferator-activated receptor delta (PPARd) signaling pathway (AID 743212; calls by dose curve)
How it was run: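 Tox21 library screened in GeneBLAzer PPARd UAS-bla HEK293H cells. After compound treatment at 37 C, a FRET-based beta-lactamase substrate was applied for 2 h and fluorescence recorded.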

[13] = biological target: Peroxisome proliferator-activated receptor delta (Homo sapiens) (UniProt Q03181); assay: qHTS assay to identify small molecule antagonists of the peroxisome proliferator-activated receptor delta (PPARd) signaling pathway (AID 743215; active = well fitted inhibition curve with a large enough effect in the signal ratio in the repeat runs, not every such curve was filed as active; the % refers to the signal ratio;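 note: cells stimulated with agonist L165041 at 300 nM final during compound exposure; series mostly up to about 62 µM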)
How it was run: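 Screen format: qHTS, antagonist mode. HEK293H PPARd-bla cells received compound and 300 nM L165041 (final), 17 h, 37 C. Beta-lactamase detected via FRET substrate fluorescence, 2 h, room temperature.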

[14] = biological target: Vitamin D3 receptor (Homo sapiens) (UniProt P11473); assay: qHTS assay to identify small molecule antagonists of the vitamin D receptor (VDR) signaling pathway (AID 743223; active = well fitted inhibition curve with a large enough effect in the signal ratio in the repeat runs, not every such curve was filed as active; the % refers to the signal ratio)
How it was run: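 Agonist 1alpha,25-dihydroxyvitamin D3 (3 nM in well) was added with each compound to VDR-bla cells preincubated 4 h. Cells stood 16 h at 37C, then FRET substrate 2 h at room temperature; fluorescence intensity recorded.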

[15] = biological target: Peroxisome proliferator-activated receptor gamma (Homo sapiens) (UniProt P37231); assay: qHTS assay to identify small molecule antagonists of the peroxisome proliferator-activated receptor gamma (PPARg) signaling pathway (AID 743191; calls by dose curve; note: series mostly up to about 63 µM; nearly all actives have a fitted effect of over 30% in size)
How it was run: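 GeneBLAzer PPARg UAS-bla HEK293H cells, 5 h post-plating, exposed to compounds 17 h at 37C. LiveBLAzer B/G FRET substrate added for 1 h at room temperature; beta-lactamase reporter read by fluorescence intensity.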

[16] = biological target: Aryl hydrocarbon receptor (Homo sapiens) (UniProt P35869); assay: qHTS assay to identify small molecule that activate the aryl hydrocarbon receptor (AhR) signaling pathway (AID 743085);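 note: HG2L7.5c1 human HepG2 liver cells with stably integrated DRE-driven firefly reporter; series mostly up to about 70 µM; nearly all actives have a fitted effect of over 15% in size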
How it was run: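 24 h compound exposure, 37C, HepG2-derived HG2L7.5c1 cells with DRE-responsive luciferase. Readouts: fluorescence viability, then luminescence at room temperature after 30 min.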

[17] = biological target: Peroxisome proliferator-activated receptor gamma (Homo sapiens) (UniProt P37231); assay: qHTS assay to identify small molecule agonists of the peroxisome proliferator-activated receptor gamma (PPARg) signaling pathway (AID 743094; active = well fitted activation curve with a large enough effect in the signal ratio in the repeat runs, not every such curve was filed as active; the % refers to the signal ratio)
How it was run: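 Fluorescence-based beta-lactamase readout in HEK293H PPARg UAS-bla cells after 17 h compound exposure (37C) and 1 h B/G FRET substrate incubation at room temperature.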

[18] = qHTS assay to identify aromatase inhibitors - cell viability counter screen (AID 743084);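 note: cells stimulated with testosterone during compound exposure; nearly all actives have a fitted effect of over 55% in size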
[19] = biological target: Bile acid receptor (Homo sapiens) (UniProt Q96RI1); assay: qHTS assay to identify small molecule antagonists of the farnesoid-X-receptor (FXR) signaling pathway (AID 743217; active = well fitted inhibition curve with a large enough effect in the signal ratio in the repeat runs, not every such curve was filed as active; the % refers to the signal ratio)
How it was run: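 Quantitative HTS, beta-lactamase reporter format: FXR-UAS-bla HEK 293T cells co-treated 16 h at 37 °C with compounds and 50 uM final chenodeoxycholic acid, then read by B/G FRET fluorescence.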

[20] = biological target: Bile acid receptor (Homo sapiens) (UniProt Q96RI1); assay: qHTS assay to identify small molecule agonists of the farnesoid-X-receptor (FXR) signaling pathway (AID 743220; active = well fitted activation curve with a large enough effect in the signal ratio in the repeat runs, not every such curve was filed as active; the % refers to the signal ratio)
How it was run: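 FXR-UAS-bla HEK 293T cells carrying a UAS-driven beta-lactamase reporter were plated for 5 h at 37C/5% CO2, then exposed to DMSO-dissolved Tox21 10K compounds for 16 h at 37C. A LiveBLAzer B/G FRET substrate was loaded for 2 h at room temperature before fluorescence reading.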
% is set by controls: 0 for no effect and ±100 for the full control effect.

Bile acid receptor (Homo sapiens), sequence (Q96RI1 whole entry, looked up): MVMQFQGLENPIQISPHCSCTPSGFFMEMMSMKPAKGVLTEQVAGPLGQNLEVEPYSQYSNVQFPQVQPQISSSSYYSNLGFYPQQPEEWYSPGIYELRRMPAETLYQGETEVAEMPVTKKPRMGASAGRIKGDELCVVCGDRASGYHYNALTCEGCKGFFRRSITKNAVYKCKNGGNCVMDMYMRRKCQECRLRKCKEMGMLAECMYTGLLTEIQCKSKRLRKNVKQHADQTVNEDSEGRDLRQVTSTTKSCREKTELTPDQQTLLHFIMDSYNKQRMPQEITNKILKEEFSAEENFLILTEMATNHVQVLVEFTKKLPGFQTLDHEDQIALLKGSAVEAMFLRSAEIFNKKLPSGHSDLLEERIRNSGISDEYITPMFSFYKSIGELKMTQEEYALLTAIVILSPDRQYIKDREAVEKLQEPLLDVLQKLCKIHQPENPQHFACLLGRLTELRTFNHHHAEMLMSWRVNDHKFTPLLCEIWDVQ
Peroxisome proliferator-activated receptor delta (Homo sapiens), sequence (Q03181 whole entry, looked up): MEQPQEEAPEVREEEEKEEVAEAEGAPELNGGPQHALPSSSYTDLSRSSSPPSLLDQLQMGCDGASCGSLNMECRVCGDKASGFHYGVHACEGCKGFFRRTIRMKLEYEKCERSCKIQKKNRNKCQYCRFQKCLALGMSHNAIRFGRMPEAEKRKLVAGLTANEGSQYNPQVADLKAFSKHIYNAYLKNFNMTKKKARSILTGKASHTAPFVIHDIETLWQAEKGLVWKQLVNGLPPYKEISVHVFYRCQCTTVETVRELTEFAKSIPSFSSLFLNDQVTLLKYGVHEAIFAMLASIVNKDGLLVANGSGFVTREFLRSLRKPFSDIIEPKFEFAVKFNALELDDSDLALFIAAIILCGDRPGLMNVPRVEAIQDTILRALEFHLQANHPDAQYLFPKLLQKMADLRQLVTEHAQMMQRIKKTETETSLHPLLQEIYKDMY
Peroxisome proliferator-activated receptor gamma (Homo sapiens), sequence (P37231 whole entry, looked up): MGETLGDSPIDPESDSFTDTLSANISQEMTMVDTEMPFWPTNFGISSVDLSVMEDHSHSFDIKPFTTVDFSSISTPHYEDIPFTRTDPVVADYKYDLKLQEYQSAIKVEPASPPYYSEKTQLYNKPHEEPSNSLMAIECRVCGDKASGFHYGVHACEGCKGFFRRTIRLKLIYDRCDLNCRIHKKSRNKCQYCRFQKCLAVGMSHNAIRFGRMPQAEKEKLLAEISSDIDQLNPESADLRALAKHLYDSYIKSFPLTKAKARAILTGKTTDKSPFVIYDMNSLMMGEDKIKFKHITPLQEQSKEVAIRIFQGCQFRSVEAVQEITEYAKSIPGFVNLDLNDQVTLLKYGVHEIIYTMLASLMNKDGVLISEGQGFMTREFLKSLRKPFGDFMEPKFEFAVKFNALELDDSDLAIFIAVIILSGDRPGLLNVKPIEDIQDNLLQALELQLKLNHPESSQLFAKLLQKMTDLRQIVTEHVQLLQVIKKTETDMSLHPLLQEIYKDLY
Vitamin D3 receptor (Homo sapiens), sequence (P11473 whole entry, looked up): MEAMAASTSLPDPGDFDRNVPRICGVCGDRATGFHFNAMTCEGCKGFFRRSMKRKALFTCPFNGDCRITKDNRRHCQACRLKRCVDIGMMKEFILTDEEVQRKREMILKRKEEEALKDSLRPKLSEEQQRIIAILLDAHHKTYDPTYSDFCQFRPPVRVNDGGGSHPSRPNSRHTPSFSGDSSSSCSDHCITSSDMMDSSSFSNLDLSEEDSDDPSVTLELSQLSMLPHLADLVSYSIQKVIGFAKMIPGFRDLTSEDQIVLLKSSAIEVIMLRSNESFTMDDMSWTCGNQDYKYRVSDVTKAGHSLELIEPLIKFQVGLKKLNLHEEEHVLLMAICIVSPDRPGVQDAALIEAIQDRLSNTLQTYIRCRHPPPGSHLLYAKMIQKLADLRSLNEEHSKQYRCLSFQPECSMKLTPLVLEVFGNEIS
Aryl hydrocarbon receptor (Homo sapiens), sequence (P35869 whole entry, looked up): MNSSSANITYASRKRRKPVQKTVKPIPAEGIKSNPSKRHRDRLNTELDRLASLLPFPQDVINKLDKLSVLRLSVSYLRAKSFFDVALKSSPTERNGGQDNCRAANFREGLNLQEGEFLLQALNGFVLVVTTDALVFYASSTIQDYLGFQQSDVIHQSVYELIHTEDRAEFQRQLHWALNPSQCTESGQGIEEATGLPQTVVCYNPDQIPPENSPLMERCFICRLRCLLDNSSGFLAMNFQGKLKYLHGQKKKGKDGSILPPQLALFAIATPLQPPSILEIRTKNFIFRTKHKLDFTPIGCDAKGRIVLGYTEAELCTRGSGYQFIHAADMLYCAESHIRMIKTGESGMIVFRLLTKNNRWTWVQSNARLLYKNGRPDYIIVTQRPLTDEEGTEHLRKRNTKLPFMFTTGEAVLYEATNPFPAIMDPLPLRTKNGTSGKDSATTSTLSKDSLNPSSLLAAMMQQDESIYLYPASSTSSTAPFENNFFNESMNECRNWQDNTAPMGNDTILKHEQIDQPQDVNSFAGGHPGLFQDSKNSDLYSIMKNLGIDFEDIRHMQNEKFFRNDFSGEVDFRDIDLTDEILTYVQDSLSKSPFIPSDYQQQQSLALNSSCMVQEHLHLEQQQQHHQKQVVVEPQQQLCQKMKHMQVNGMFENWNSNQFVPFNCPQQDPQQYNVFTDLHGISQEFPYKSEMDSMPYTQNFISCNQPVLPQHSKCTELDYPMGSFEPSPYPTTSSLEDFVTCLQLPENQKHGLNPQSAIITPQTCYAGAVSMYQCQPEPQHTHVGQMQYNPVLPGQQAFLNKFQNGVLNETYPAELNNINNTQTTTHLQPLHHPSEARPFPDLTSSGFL

CCOC(=O)CC(C)=O
inactive: Potency [1] | outcome [2] | Potency [3] | Potency [4] | outcome [5] | outcome [6] | Potency [7] | Potency [8] | Potency [9] | Potency [10] | outcome [11]

Cc1[nH]c(=O)c(C#N)cc1-c1ccc2nccn2c1
inactive: Potency [1] | outcome [2] | Potency [3] | Potency [4] | outcome [5] | outcome [6] | Potency [7] | outcome [12] | Potency [8] | Potency [13] | Potency [9] | Potency [10] | outcome [11] | outcome [14]

CCc1cccc2c(CCO)c[nH]c12
inactive: Potency [15] | outcome [2] | Potency [3] | Potency [4] | outcome [5] | outcome [6] | Potency [7] | Potency [8] | Potency [13] | Potency [9] | Potency [10] | outcome [11] | outcome [14]

CC(C)=CCCC(C)CC(=O)O (stereo not drawn)
inactive: Potency [16] | Potency [1] | outcome [17] | outcome [2] | Potency [3] | Potency [4] | outcome [5] | outcome [6] | outcome [12] | Potency [8] | Potency [13] | Potency [9] | Potency [10] | outcome [11] | outcome [14]

CCOC(=O)C(=O)OCC
inactive: Potency [1] | outcome [17] | Potency [15] | outcome [2] | Potency [3] | Potency [4] | outcome [5] | outcome [6] | Potency [7] | outcome [12] | Potency [8] | Potency [13] | Potency [9] | Potency [10] | outcome [11] | outcome [14]

N[C@@H](C(=O)N[C@@H]1C(=O)N2C(C(=O)O)=C(Cl)CS[C@H]12)c1ccccc1
inactive: Potency [18] | Potency [1] | ratio activity, negative = inhibition [15] 6.67% [at 13.2 µM] | activity change, negative = cytotoxicity [2] 0.956% [at 13.2 µM] | activation [3] -0.175% [at 8.36 µM] | viability change, negative = cytotoxic [4] 3.71% [at 8.36 µM] | activity change, negative = cytotoxicity [5] -29.5% [at 13.2 µM] | activation [6] -0.803% [at 13.2 µM] | activity change, negative = cytotoxicity [7] 12.6% [at 13.2 µM] | viability change, negative = cytotoxic [8] 10.2% [at 13.7 µM] | ratio activity, negative = inhibition [13] 0.0649% [at 13.7 µM] | activity change, negative = inhibition [19] -0.0054% [at 13.2 µM] | viability change, negative = cytotoxic [9] 3.28% [at 13.2 µM] | activation [20] 0.369% [at 13.2 µM] | activity change, negative = cytotoxicity [10] 6.46% [at 13.2 µM] | activation [11] 4.64% [at 13.4 µM] | activity change, negative = inhibition [14] 2.28% [at 6.95 µM]

COc1nc(N)nc2c1ncn2[C@@H]1O[C@H](CO)[C@@H](O)[C@@H]1O
inactive: Potency [18] | Potency [1] | outcome [2] | Potency [3] | Potency [4] | outcome [5] | outcome [6] | Potency [7] | Potency [9] | Potency [10] | outcome [11] | outcome [14]

CC(NC(CCc1ccccc1)C(=O)O)C(=O)N1C(=O)N(C)CC1C(=O)O (stereo not drawn)
inactive: Potency [15] | outcome [2] | Potency [3] | Potency [4] | outcome [5] | outcome [6] | Potency [7] | outcome [12] | Potency [8] | Potency [13] | outcome [19] | outcome [20] | Potency [10] | outcome [11] | outcome [14]

CC(C)NCC(O)c1ccc(NS(C)(=O)=O)cc1 (stereo not drawn)
inactive: Potency [1] | outcome [2] | Potency [3] | Potency [4] | outcome [5] | outcome [6] | Potency [7] | outcome [12] | Potency [8] | Potency [13] | Potency [9] | Potency [10] | outcome [11] | outcome [14]

Cc1cnc(NS(=O)(=O)c2ccc(N)cc2)nc1
inactive: outcome [2] | Potency [3] | Potency [4] | outcome [5] | outcome [6] | Potency [7] | outcome [12] | Potency [8] | Potency [13] | Potency [9] | Potency [10] | outcome [11] | outcome [14]

CCCCCCCCCCCCCC=O
inactive: activity change, negative = cytotoxicity [18] -6.33% [at 8.47 µM] | viability change, negative = cytotoxic [1] 3.67% [at 8.47 µM] | ratio activity, negative = inhibition [15] -1.51% [at 5.95 µM] | activity change, negative = cytotoxicity [2] 14.4% [at 5.95 µM] | activation [3] -7.51% [at 8.36 µM] | viability change, negative = cytotoxic [4] 1.02% [at 8.36 µM] | activity change, negative = cytotoxicity [5] -3.36% [at 5.95 µM] | activation [6] -0.951% [at 5.95 µM] | activity change, negative = cytotoxicity [7] 7.31% [at 5.95 µM] | viability change, negative = cytotoxic [8] -6.97% [at 6.26 µM] | ratio activity, negative = inhibition [13] -0.712% [at 6.26 µM] | viability change, negative = cytotoxic [9] 0% [at 5.95 µM] | activity change, negative = cytotoxicity [10] -2.35% [at 5.95 µM]

CN(C(=O)c1c(O)c2ccccc2n(C)c1=O)c1ccccc1
inactive: Potency [18] | Potency [1] | outcome [2] | Potency [3] | Potency [4] | outcome [5] | outcome [6] | Potency [7] | outcome [12] | Potency [8] | Potency [13] | Potency [9] | Potency [10] | outcome [11] | outcome [14]
